Source: PubChem BioAssay (National Center for Advancing Translational Sciences (NCATS))
Rows were chosen to be rich in hits. Some 19% of all compounds tested hit in one or more screens of this group.
Shiga inhibitor = A qHTS for Small Molecule Inhibitors of Shiga Toxin. AID 2315, 2010. 290,000 tested, 9.2% active. Vero cells, Shiga toxin protein synthesis inhibition reporter. inhibition, % at 38.7 µM; in the data active = inhibition mostly above about 28%, no sharp cut-off; inactive = mostly below about 43%; also: 0% is about no effect
Cycloheximide cs = Cycloheximide Counterscreen for Small Molecule Inhibitors of Shiga Toxin | cell reporter, cycloheximide protein synthesis inhibition counterscreen | max response, % | 300,000 tested, 12% active; in the data active = max response mostly above about 13%, no sharp cut-off; inactive = mostly below about 14%; also: read at 38.3 µM for the half of the compounds with a filed dose; 0% is about no effect
Pf growth 48h = Primary qHTS for delayed death inhibitors of the malarial parasite plastid, 48 hour incubation; P. falciparum luciferase growth in erythrocytes, 48 h; Potency, µM (series often up to 28.7 µM), inactives show at the top dose activity change, negative = inhibition, most hits filed as inhibitors; 310,000 tested, 5.9% active; AID 504832, 2011; also: potency is read from the fitted curve at half-maximal effect; % is scaled to controls: 0 for no effect and ±100 for the full control effect
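First compound was added to culture medium, then infected red cells at 0.1% parasitemia and 2% hematocrit (final). After incubation at 37 C under 5% CO2, luciferase detection reagent was dispensed and light output recorded.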
Pf growth 96h = Primary qHTS for delayed death inhibitors of the malarial parasite plastid, 96 hour incubation | P. falciparum luciferase reporter growth, 96 h | Potency, µM (doses to about 28.7 µM), for inactives: at the top dose activity change, negative = inhibition, most hits filed as inhibitors | 320,000 tested, 6.9% active; also: potency is read from the fitted curve at half-maximal effect; % is scaled to controls: 0 for no effect and ±100 for the full control effect
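P. falciparum expressing integrated firefly luciferase grown in erythrocytes (2% hematocrit, 0.05% parasitemia final) with compounds for 96 hours at 37 C, 5% CO2. Growth inhibition read as loss of luminescence after adding luciferase detection reagent.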
SARS PLP yeast = qHTS of Yeast-based Assay for SARS-CoV PLP | Potency, µM (titrated, usually from 32.9 µM), without a hit: at the top dose activity, positive = growth rescue, most hits filed as activators | 330,000 tested, 0.19% active | S. cerevisiae expressing SARS-CoV PLpro, growth rescue | AID 485353, 2010; calls by dose curve; also: potency is read from the fitted curve at half-maximal effect; 0% is about no effect; nearly all actives have a fitted effect of over 55% in size
AMA1-RON2 inh = qHTS for Inhibitors of AMA1-RON; Towards Development of Antimalarial Drug Lead: Primary Screen | 360,000 tested, 0.2% active | AlphaScreen AMA1-biotinylated RON2 peptide binding | Potency, µM (top dose mostly 58.2 µM), for inactives: at the highest dose activity change, negative = inhibition, most hits filed as inhibitors | Plasmodium falciparum AMA1 (3D7) - RON2 peptide interaction;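 also: potency is read from the fitted curve at half-maximal effect; 0% = vehicle wells and -100% = peptide control; nearly all actives have a fitted effect of over 45% in size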
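AMA1 (3D7) with his tag at 25 nM final met compounds first, then biotinylated RON2 peptide at 25 nM; detection used donor plus acceptor beads, 10 µg/mL apiece, read by AlphaScreen after 30 min at room temperature.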
Numbers without * were called inactive; ? = inconclusive; / = no result shown; [ ] = another dose, or the depositor's remark. Unless noted, calls follow the shape of the dose curve; as a rule, active = well fitted curve in the direction sought with a large enough effect; inconclusive = small, poorly fitted or top-dose-only effect, or another doubt; inactive = no such curve, though single readings can be large; an effect the other way counts as inactive or inconclusive.

SMILES | Shiga inhibitor | Cycloheximide cs | Pf growth 48h | Pf growth 96h | SARS PLP yeast | AMA1-RON2 inh
COC(=O)Cc1[nH]n(-c2nc3ccccc3s2)c(=O)c1C(C)=Nc1ccc(Cl)cc1 | 70* | 39* | 150% | 159% | -6% | 56%
O=C(O)c1[nH]c2ccccc2c1C(c1cc(Br)ccc1O)c1c(C(=O)O)[nH]c2ccccc12 | -17 | -2 | ? | ? | 8% | -9%
C[C@@H]1CN([C@@H](C)CO)C(=O)c2cc(Br)cnc2O[C@H]1CN(C)Cc1cccc(C(=O)O)c1 | / | / | / | / | / | 12%
CCn1ncc(C2=NOC(C(=O)Nc3ccc(C)cc3)C2)c1C (stereo unspecified) | -15 | 1 | 9% | / | -3% | -2%
COc1ccc(-c2nsc(SCC(=O)NCC3CCCO3)n2)cc1 (stereo unspecified) | 65* | 32* | 127% | ? | 0% | 7%
CNC(=O)c1ccc(Nc2nc(-c3ccccc3)nc3ccccc23)cc1 | 27 | 16* | -25% | ? | 1% | 12%
COc1ccccc1N(Cc1ccccc1)S(=O)(=O)c1cccc(C(=O)N2CCCCC2)c1 | / | / | / | / | -5% | 4%
CCC(=O)c1ccc(N2CCCCC2)c(F)c1 | 9 | -5 | 1% | 8.3µM* | 1% | -2%
c1cncc(-c2noc(-c3ccc4ccccc4c3)n2)c1 | 102* | 27* | 159% | 250% | 0% | 5%
O=C(c1ccco1)N1CCN(c2ncnc3scc(-c4ccccc4)c23)CC1 | -11 | 4 | / | 0% | -7% | 11%
Cc1cccc(NC(=O)CCN2CCCC(C)C2)c1 (stereo unspecified) | -17 | -3 | 24% | -7% | -6% | 17%
C=CCn1c(SCc2csc(-c3ccc(C)cc3)n2)nnc1-c1ccccc1OC | 23 | 11 | ? | ? | 22% | -18%
CC(=O)NC(C)(c1ccccc1)c1nc(-c2cc(F)cc(F)c2)cs1 (stereo unspecified) | / | / | / | / | / | 1%
CCN(CC)CCn1c(SCC(=O)Nc2ccc(F)cc2)nc2c(sc3ccccc32)c1=O | 5 | 0 | 9.3µM* | ? | -2% | /
COc1ccc2cc(CN(Cc3ccco3)C(=S)NCC3CCCO3)c(=O)[nH]c2c1 (stereo unspecified) | -3 | -1 | ? | 0% | 1% | 4%
CC(C)Sc1nc(N2CCOCC2)c2c3c(sc2n1)COC(C)(C)C3 | -20 | -2 | ? | ? | 6% | -7%
CC(C)CN(C(=O)CCc1ccccc1Cl)c1c(N)n(Cc2ccccc2)c(=O)[nH]c1=O | / | / | ? | ? | -1% | 0%
O=[N+]([O-])c1ncccc1OCc1ccc(Cl)c(Cl)c1 | 58* | 38* | 26% | 18% | 6% | -3%
C=C(C)CSc1[nH]c(=O)cc(C)c1C#N | -9 | -3 | 50% | 415% | -1% | 2%
O=C(COc1cccnc1[N+](=O)[O-])Nc1ccc2c(c1)OC(F)(F)O2 | -15 | -3 | 17% | 36% | -9% | -4%
Cc1ccc(Nc2nnc(SCC(=O)Nc3ccc(S(=O)(=O)N4CCOCC4)cc3)s2)cc1 | 111* | 49* | 26% | / | 8% | 6%
N/C(=N\OC(=O)c1ccc(F)cc1)c1ccccc1 | 150* | 59* | 34% | 10µM* | -15% | 31%
CCC(C(=O)NCCc1ccccc1OC)n1nc(C)c2c(C)n(-c3ccccc3)nc2c1=O (stereo unspecified) | 2 | -2 | -17% | 12µM* | 2% | -3%
CCN(CC)CCN(Cc1cc2cc3c(cc2[nH]c1=O)OCO3)C(=S)NCC1CCCO1 (stereo unspecified) | 9 | -3 | -11% | 15µM* | 1% | 8%
c1cc(CSc2nnc(-c3ccc4c(c3)OCO4)o2)ccn1 | 88* | 44* | 76% | -8% | -1% | 13%
SMILES | Shiga inhibitor | Cycloheximide cs | Pf growth 48h | Pf growth 96h | SARS PLP yeast | AMA1-RON2 inh
COc1ccc2sc(NC(=O)CC(C)C)nc2c1 | 94* | 39* | 48% | ? | 1% | -4%
CSc1nc(SCCN(C)C)c2c3c(sc2n1)COC(C)(C)C3 | -4 | -1 | ? | ? | 1% | -19%
CCCCc1nc2cc(C(=O)N(C)C3CCOCC3)ccc2o1 | 116* | 68* | 51% | 29% | 0% | 9%
Cc1ccnc(NC(=O)CCNC(=O)c2ccccc2Cl)c1 | 124* | 35* | 137% | 58% | -1% | -7%
O=C(Nc1ccc2oc(-c3ccccc3)nc2c1)C1CCCO1 (stereo unspecified) | 67* | 45* | 236% | 344% | -3% | 2%
Cn1c(SCC(=O)N2CCCC2=O)nc2ccccc21 | 14 | 3 | ? | 37% | 0% | 23%
S=C(CN1CCCC1=S)NCCc1ccccc1 | 10 | -1 | -9% | 8% | -2% | 38%
COc1ccc2sc(N(CCN(C)C)C(=O)c3ccc4ccccc4c3)nc2c1 | 21 | 21* | 8% | 97% | 5% | 9%
CC(C)Cn1c(/C=C/c2ccccc2)nc2ccccc21 | 59* | 39* | 44% | 1% | ? | 49%[11.6 µM]
O=C(Nc1cccc([N+](=O)[O-])c1)c1ccc2snnc2c1 | -6 | -4 | -6% | -2% | -7% | 0%
Nc1nc(Nc2ccc(Cl)cc2)nc(NCCO)c1[N+](=O)[O-] | 20 | 1 | ? | -19% | -3% | -8%
COc1ccccc1CNC(=O)CN1CCN(S(=O)(=O)c2cccs2)CC1 | -18 | -3 | ? | ? | 1% | -3%
OCC1(Cc2cccc(C(F)(F)F)c2)CCN(Cc2cc3ccccc3o2)CC1 | -3 | -4 | ? | -21% | -2% | ?
CCNC(=O)C1(C)CCN(C(=O)c2ccc(F)cc2Cl)C1 (stereo unspecified) | / | / | / | / | / | -1%
COC(=O)c1ccc(-c2ccc(/C=N/NC(=O)CC3(C)OCCCO3)o2)cc1 | 43* | 36* | 26% | 6% | -3% | 9%
NS(=O)(=O)c1ccc(NC(=S)NC(=O)C2CCCC2)cc1 | -2 | 9 | -13% | 1.9µM* | 8% | 8%
Cc1nc(NCCCn2ccnc2)c2ccccc2n1 | -6 | -2 | / | 1% | 0% | -1%
CN(c1ccccc1C(=O)Nc1ccc(CC#N)cc1)S(=O)(=O)c1ccccc1 | 10 | 7 | 0% | 12% | 3% | 26%
CC(C)(C)SCCNC(=O)/C=C/c1ccccc1 | 104* | 46* | ? | 10µM* | -1% | 0%
CN1CCc2cc3c(c4c2[C@H]1[C@H](O)c1ccccc1-4)OCO3 | -12 | -2 | 1.7µM* | ? | -14% | -15%
CCc1ccccc1OCC(=O)Nc1cc(S(=O)(=O)N2CCOCC2)ccc1N1CCCCC1 | / | / | 2.9µM* | 1µM* | 2% | -10%
N#Cc1ccc(OCC(=O)OCC(=O)Nc2sccc2C(N)=O)cc1 | / | / | -20% | 9% | -5% | 19%
COc1ccccc1N(Cc1ccccc1)S(=O)(=O)c1cccc(C(=O)Nc2ccc(C(C)=O)cc2)c1 | 44* | 46* | ? | 3.7µM* | 2% | 10%
